Compound activity from PubChem.
Only some compounds are listed: those with a hit (about 4% of all), similar ones and a draw of the others.
GDH-TPI counter-1: counter-screen for M. tuberculosis FBA inhibitors: GDH-TPI coupled enzymes; AID 588335; GDH-TPI coupled enzyme counterscreen, NADH absorbance; inhibition, % at 4.8 µM; 360,000 tested, 1.2% active; in the data active = inhibition above about 30%;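 also: 0% = DMSO wells and 100% = wells lacking the enzyme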
Mtb betalactam: beta-lactam sensitization of Mtb H37Rv; M. tuberculosis H37Rv growth with meropenem, percent inhibition; inhibition, % at 25 µM; 330,000 tested, 0.27% active; AID 434955; call rule not given here;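 also: growth measured after seven days incubation then overnight dye step; 0% = bacteria only wells and 100% = bacteria with antibiotic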
Rv3671c protease: inhibitors of M. tuberculosis serine protease Rv3671c; inhibition, % at 5.96 µM; 320,000 tested, 0.048% active; P9WHR9; in the data active = inhibition above about 38%;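 also: extracellular domain of Rv3671c used as enzyme; 0% = enzyme with DMSO and 100% = no enzyme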
Mtb UGM inh: blocks M. tuberculosis UGM enzyme; AID 504406; inhibition, % at 10 µM; purified UGM, fluorescence polarization probe displacement; P9WIQ1; 320,000 tested, 0.06% active; in the data active = inhibition above about 10%, passing the limit was not always enough
Mtb FBA inh: Mtb fructose-bisphosphate aldolase inhibition | P9WQA3 | purified M. tuberculosis FBA, fluorescence read-out | inhibition, % at 1 µM | 360,000 tested, 2.3% active;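 also: 0% = vehicle and 100% = reference inhibitor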
RecA intein inh: Mtb RecA intein splicing inhibition | 290,000 tested, 0.75% active | inhibition, % (concentration not given with the values) | AID 2221 | cell-free RecA intein splicing, fluorescence | P9WHJ3; in the data active = inhibition above about 30%;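 also: 0% = vehicle wells and 100% = reference inhibitor control wells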
Mtb FBA confirm: confirmation of M. tuberculosis fructose-bisphosphate aldolase inhibitors. shares compounds with Mtb FBA inh. purified M. tuberculosis FBA, fluorescence read-out. inhibition, % at 1 µM. 5,600 tested, 78% active;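 also: 0% = vehicle wells and 100% = reference inhibitor wells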
GDH-TPI counter-2: GDH-TPI inhibition counter-screen for FBA inhibitors | shares compounds with Mtb FBA inh | GDH-TPI coupled enzyme counterscreen, fluorescence | inhibition, % at 1 µM | 5,600 tested, 81% active | AID 652141; in the data active = inhibition above about 10%
* hit, by the source's call; x = not tested or not shown; + = active, no number. Rule as the data show it, unless noted: active = inhibition above about 27%; inactive = the rest.

SMILES	GDH-TPI counter-1	Mtb betalactam	Rv3671c protease	Mtb UGM inh	Mtb FBA inh	RecA intein inh	Mtb FBA confirm	GDH-TPI counter-2
CCCNC(=O)C1(CC2CC(c3ccccc3)=NO2)CCN(C(=O)c2cc(OCC)c(OCC)c(OCC)c2)CC1 (configuration not stated)	0.4	64.5	-6.2	1.1	29.0*	-0.8	169.3*	128.1*
N#CC1(C#N)C(c2ccccc2)OC23CCCCC2C1(C#N)C(=N)O3 (configuration not stated)	0.0	5.7	-0.1	4.7	75.2*	-311.4	58.0*	64.0*
COCCNC(=O)CN(C(=O)CCC(=O)Nc1ccccn1)c1ccc(C)c(C)c1	5.5	6.6	8.8	1.7	2.3	x	x	x
CCN(C(=O)CSc1nc2c(cnn2-c2ccccc2)c(=O)[nH]1)C1CCS(=O)(=O)C1 (configuration not stated)	4.4	4.0	-17.8	-0.7	1.5	-2.7	x	x
COc1ccc2oc(-c3ccccc3)c(C(=O)N3CCOCC3)c2c1	10.8	-5.2	0.8	0.4	40.4*	-2.6	72.2*	48.0*
COc1cc(/C=N/n2cc(-c3ccccc3)[nH]c2=S)cc(OC)c1O	26.2	-3.6	7.4	-3.1	42.9*	-8.0	79.9*	64.0*
COc1cccc(C(C(=O)NCc2ccco2)N(C(=O)Cn2nnc3ccccc32)C2CC2)c1OC (configuration not stated)	0.0	-9.7	2.4	0.6	10.7	17.1	x	x
O=C1CC(N2CCN(Cc3ccccc3)CC2)C(=O)N1CCc1ccccc1 (configuration not stated)	0.7	-1.8	-2.5	0.6	-1.1	0.3	x	x
Cc1cc(C)cc(N(CC(=O)NC2CCCC2)C(=O)C2(C)CC(=O)N=C3C=CC=CN32)c1 (configuration not stated)	12.3	-0.1	1.5	0.0	36.2*	-2.8	+	161.2*
CCCCNc1c(-c2cccc(-c3ccc(OC)cc3)c2)nc2cc(C)ccn12	10.0	98.0	0.8	-2.4	29.0*	x	65.8*	57.5*
C=CCOc1c(CNc2cccc(C(=O)O)c2)cccc1OC	-4.2	-0.9	0.5	x	29.2*	-2.4	39.5*	52.7*
COc1cc2c(cc1OC)C(C)N(C(=O)C1COc3ccccc3O1)CC2 (configuration not stated)	-11.5	7.5	-4.7	-1.0	-4.3	1.4	x	x
CCOC(=O)CCc1c(C)c2ccc(OCC(=O)N(CC)CC)c(C)c2oc1=O	-0.3	9.9	3.9	-1.6	75.8*	0.0	18.0	19.8*
CCOc1ccc(CN(C(=O)c2ccco2)C2CCS(=O)(=O)C2)cc1 (configuration not stated)	10.0	0.8	-3.6	0.5	0.1	-2.8	x	x
CCOC(=O)c1cc2c(=O)n3cccc(C)c3nc2n(CC2CCCO2)c1=NC(C)=O (configuration not stated)	5.6	1.8	-1.6	-2.3	79.3*	-1.5	90.3*	68.3*
CCCNC(=O)C1CC(c2ccccc2C(F)(F)F)=NO1 (configuration not stated)	4.4	10.6	-1.1	-3.8	-0.4	-0.5	x	x
C=CCOC(=O)COc1ccc2c(C)c(C)c(=O)oc2c1C	11.1	96.1	-3.3	0.2	58.0*	0.6	32.3*	34.1*
CCc1nnc(NS(=O)(=O)c2ccc(NC(=O)c3ccccc3O)cc2)s1	6.4	-1.4	-0.2	5.3	72.7*	-1.9	34.6*	25.7*
CCn1cc(/C=C(\NC(=O)c2cc(OC)c(OC)c(OC)c2)C(=O)NCCCN2CCOCC2)c2ccccc21	13.5	4.5	-5.7	1.5	-10.9	1.7	x	x
COc1ccc(-c2c[n+]3c4n2CCCCC4=C(c2ccc(Br)cc2)C3)cc1	8.4	98.4	3.1	1.8	75.3*	23.6	136.2*	104.9*
COc1cc2c(cc1OC)-c1cc(Nc3ccc(C)cc3)nc(=O)n1CC2	17.8	4.2	2.1	0.1	-1.5	1.7	x	x
CN1CCN(C(=O)c2ccc(C(C)(C)C)cc2)CC1	2.6	0.6	1.7	0.4	0.4	-1.1	x	x
COc1ccc2[nH]c3c(N4CCN(Cc5ccc6c(c5)OCO6)CC4)ncnc3c2c1	17.1	96.8	19.5	-0.1	34.9*	3.0	79.0*	52.6*
CCc1c(C)c2ccc(OCC(=O)N(C)C)c(C)c2oc1=O	2.6	-11.4	5.7	0.3	75.6*	x	+	+
Cc1cc(N/N=C/c2ccccc2)nc(N2CCOCC2)n1	25.8	-1.9	5.0	0.5	-1.0	-0.6	x	x
COc1cccc(C(=O)Nc2ccc(-c3nc4ccccc4o3)c(O)c2)c1	33.1*	99.7	-43.3	0.2	43.2*	0.9	46.2*	33.0*
